Shiga inhibitor: Shiga toxin inhibition | Vero cells, Shiga toxin protein synthesis inhibition reporter | hit rate 9.2% among 290,000 | inhibition, % at 38.7 µM; in the data active = inhibition mostly above about 28%, no sharp cut-off; inactive = mostly below about 43%
Sm TGR inh: inhibitors of Schistosoma mansoni thioredoxin glutathione reductase. Potency, µM (titrated, usually from 114 µM), hits mostly inhibitors. purified TGR, DTNB reduction, TNB absorbance 405 nm. hit rate 3% among 360,000; note: nearly all actives have a fitted effect of over 60% in size
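TGR 20 nM + NADPH 100 uM (dispensed conc.), cpd preinc 15 min RT; start with NADPH (500 uM addition) then DTNB (15 mM addition). Kinetic TNB absorbance, 405 nm filter. Four-parameter Hill fit across titration.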
Pf growth 96h: inhibits malaria parasite growth, 96 h; P. falciparum luciferase reporter growth, 96 h; Potency, µM (top dose mostly 28.7 µM), actives largely listed as inhibitors; hit rate 6.9% among 320,000
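Infected RBCs, 2% Hct / 0.05% parasitemia final; luciferase-reporter P. falciparum; cpd 96 h, 37 C, 5% CO2; luciferase detection reagent; luminescence.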
Pf growth 48h: inhibits P. falciparum growth in the first generation, 48 h. hit rate 5.9% among 310,000. Potency, µM (doses to about 28.7 µM), actives largely listed as inhibitors. P. falciparum luciferase growth in erythrocytes, 48 h
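Read-out is firefly luciferase luminescence from an integrated reporter in P. falciparum, so falling signal marks reduced parasite growth. Infected erythrocytes were at 2% hematocrit and 0.1% parasitemia (final) in Albumax-supplemented RPMI 1640.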
NS1 inh: blocks influenza NS1 protein function; Potency, µM (titrated, usually from 46.1 µM); hit rate 0.4% among 270,000; AID 2326; calls by dose curve; note: actives are rising curves; nearly all actives have a fitted effect of over 50% in size
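Growth recovery, yeast-based: influenza A NS1 expressed in S. cerevisiae causes slow growth, and suppressors are detected by OD600. The parent strain without NS1 is used as positive control.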
Cycloheximide cs: counter-screen for Shiga toxin inhibitors: cycloheximide protein synthesis inhibition | cell reporter, cycloheximide protein synthesis inhibition counterscreen | max response, % | hit rate 12% among 300,000 | AID 2314; in the data active = max response mostly above about 13%, no sharp cut-off; inactive = mostly below about 14%; note: read at 38.3 µM for the half of the compounds with a filed dose
Hits are given with their value; – = inactive; ? = inconclusive; · = no result shown; ! = not active in a repeat. Compounds with a hit are over-represented: about 21% of the library has one in this group of screens. Unless noted, calls come from the whole dose curve; as a rule, active = well fitted curve in the direction sought with a large enough effect; inconclusive = small, poorly fitted or top-dose-only effect, or another doubt; inactive = no such curve, though single readings can be large; an effect the other way counts as inactive or inconclusive.

SMILES	Shiga inhibitor	Sm TGR inh	Pf growth 96h	Pf growth 48h	NS1 inh	Cycloheximide cs
Cc1nn(-c2ccccc2)cc1C(=S)Nc1ccccc1	64.0	–	–	–	–	27.4
CC(C)n1c(CCC(=O)O)ccc1-c1ccccc1	–	17.8µM	?	·	–	–
Cc1ccc(S(=O)(=O)Nc2ccc(Nc3ccccc3)cc2)cc1	–	–	?	–	–	–
O=C(OCC(=O)N1CCN(c2ccccc2)CC1)c1ccc(Cl)cc1[N+](=O)[O-]	·	–	–	–	·	·
CS(=O)(=O)c1nc(S(=O)(=O)c2ccc(Cl)cc2)c(N2CCC(O)CC2)s1	–	–	–	–	–	–
Cc1nnc(SCC(=O)N2CC(=O)Nc3ccccc32)n1Cc1ccccc1	–	–	–	?	–	–
CCN(CC(=O)NCc1cccs1)C(=O)c1ccc(NS(=O)(=O)c2ccc(C(C)=O)cc2)cc1	·	–	–	–	·	·
Nc1ccc(C(=O)OCC(=O)N2CCOCC2)cc1[N+](=O)[O-]	57	–	–	–	–	31
NC(=O)c1ccsc1NC(=O)CSc1ccccc1F	–	–	9.28µM	–	–	36.1
CN(C)c1ncc([N+](=O)[O-])cc1C(F)(F)F	–	?	–	0.74µM	–	–
Nc1nc2ccc(S(=O)(=O)c3ccc4nc(N)sc4c3)cc2s1	–	–	–	–	–	–
O=C(NCCNC(=O)c1cc(OCC(F)(F)F)ccc1OCC(F)(F)F)Nc1ccc(Cl)cc1	–	–	–	–	–	28.1
O=C(Nc1cnc2ccccc2c1)c1cccnc1	–	–	–	·	–	23
Cc1ccc(CC(=O)NCc2ccc(F)cc2)cc1	–	–	–	–	·	11.4
CCCN(CC(=O)Nc1ccccc1C)C(=O)CCCOc1ccc(Br)cc1	·	–	–	–	·	·
COc1ccc2c(c1)CCCC21SC(NC(C)=O)=NN1C(C)=O (stereo not drawn)	–	–	–	–	·	–
OCCNc1nc(Nc2ccccc2)nc2ccccc12	–	–	–	?	–	–
Cn1c2cc(S(C)(=O)=O)sc2c2cnn(Cc3ccccc3F)c(=O)c21	–	·	·	·	·	–
CCN1CCOC(CC(=O)Nc2ccc([N+](=O)[O-])cc2)C1=O (stereo not drawn)	–	20µM	–	–	–	–
Cc1nc2ccc(NC(=O)c3sccc3C)cc2s1	64	–	–	–	–	64
COc1ccc(S(=O)(=O)NCC2CCC(C(=O)O)CC2)cc1 (stereo not drawn)	–	–	–	–	?	–
O=S(=O)(c1ccc(OCC(O)CN2CCC(Cc3ccccc3)CC2)cc1)N1CCOCC1 (stereo not drawn)	–	–	?	11.7µM	–	–
O=C(COC(=O)/C=C/c1ccccc1)Nc1cccnc1Cl	·	–	–	–	·	·
O=C(O)C(Sc1ccncn1)c1ccccc1 (stereo not drawn)	–	–	–	–	–	–
c1ccc(CNc2c3ccccc3nc3ccccc23)cc1	–	–	?	2.9µM	–	–
SMILES	Shiga inhibitor	Sm TGR inh	Pf growth 96h	Pf growth 48h	NS1 inh	Cycloheximide cs
CC(C)NC(=O)CCCN1C(=O)CCn2nc(-c3cccn3C)cc21	·	–	·	·	·	·
O=[N+]([O-])c1nn(-c2ccc(Cl)cc2)n(O)c1=NCc1ccncc1	–	–	–	2.94µM	–	–
CC(NC(=O)CCc1nnc(-c2ccc(-c3ccccc3)cc2)o1)c1nccs1 (stereo not drawn)	–	–	–	–	–	14
Cc1ccccc1C(=O)NC1CCN(Cc2nnnn2CCc2ccccc2)CC1	–	–	?	–	–	–
Cc1ccc(C)c(N2CCN(C(=O)c3cc(S(=O)(=O)N4CCC(C)CC4)cn3C)CC2)c1	·	–	·	·	·	·
Cc1nc2cc(C(F)(F)F)ccc2n1C1CCN(Cc2nnnn2CCc2ccccc2)CC1	–	–	–	13.1µM	–	–
Cc1ccc2nc(-c3ccccc3)cn2c1	–	–	?	–	–	–
COc1ccc(C(=O)CSc2nnc(CNC(=O)c3ccc(S(=O)(=O)N(C)C)cc3)o2)cc1	–	–	–	–	–	–
CCNC(=S)N(CCc1c(C)[nH]c2ccc(Cl)cc12)Cc1cccnc1	–	–	?	11.7µM	–	–
O=[N+]([O-])c1cc(-c2ncccn2)c([N+](=O)[O-])s1	–	0.32µM	–	–	–	–
CCn1cc(CN2CCN(C)C(CCO)C2)c2ccccc21 (stereo not drawn)	–	–	13.1µM	–	–	–
S=C1NC2(CCCC2)N=C1c1ccccc1	–	–	–	–	·	21
Cc1c2cnn(CC(=O)NCc3ccc(F)cc3)c(=O)c2c(C)n1Cc1cccc(Cl)c1	·	–	·	·	·	·
CCC(C(=O)NCCc1c[nH]c2ccc(C)cc12)c1ccccc1 (stereo not drawn)	–	–	14.7µM	?	–	–
NC(=O)c1ccsc1NC(=O)c1nc(-c2ccccc2)n(-c2ccccc2)n1	–	–	7.38µM	7.38µM	?	–
Cc1csc(=O)n1CC(=O)OCC(=O)c1c(N)n(C)c(=O)n(C)c1=O	·	–	–	–	·	·
COc1ccccc1NC(=O)CNC(=O)Cn1cnc2sc(C)c(C)c2c1=O	–	–	–	–	–	–
CCOC(=O)C1=NN(c2ccc(C)cc2)CC1C(=O)OC (stereo not drawn)	–	–	5.9µM	–	–	–
Cc1c(C(=O)Nc2ccc(N3CCOCC3)cc2)oc2ccccc12	96.6	–	–	–	–	39.6
NC(=O)N/N=C/c1sc(=O)n(-c2ccccc2)c1Cl	–	31.6µM	–	–	–	15.6
O=C(NCCNc1ccnc2cc(Cl)ccc12)c1ccccc1F	–	–	–	0.47µM	–	–
O=C(Cn1cnc2c(nnn2-c2cccc(Cl)c2)c1=O)NCc1ccccc1	–	–	–	–	–	–
Nc1cc(C(=O)OCC(=O)N2CCN(C(=O)COC(=O)c3ccc(Cl)c(N)c3)CC2)ccc1Cl	·	–	–	?	·	·
Cc1cc(C)c(C(=O)COC(=O)Cn2c(C)csc2=O)cc1C	44	–	–	–	–	24
C=CCc1cc(Cl)ccc1OCCn1ccnc1	–	–	?	–	?	–
SMILES	Shiga inhibitor	Sm TGR inh	Pf growth 96h	Pf growth 48h	NS1 inh	Cycloheximide cs
COc1ccc(OC)c(N(CC(=O)NC2CCCC2)S(=O)(=O)c2ccc(OC)c(OC)c2)c1	–	–	5.9µM	?	–	–
CC1CCCC(C)N1C(=O)c1ccc(S(=O)(=O)NCc2ccco2)cc1 (stereo not drawn)	46.3	–	–	–	–	26.8
Cc1ccc(S(=O)(=O)CC(=O)N2CCN(c3ccc(F)cc3)CC2)cc1	–	–	?	–	–	–
CC(=O)Nc1ccc(-c2cn3cc(C)ccc3n2)cc1	61.2	–	–	–	–	41.6
COc1ccccc1N(CC(=O)NC1CCCC1)S(=O)(=O)c1ccc(C)cc1	–	–	–	?	–	–
CC1=C(C)/C(=N\OS(=O)(=O)c2ccccc2)C=CC1=O	–	2.5µM	13µM	·	–	–
Cc1ccccc1Nc1nc(N)nc(COC(=O)/C=C/c2ccco2)n1	–	13µM	–	–	·	–
CC(C)(C)S(=O)(=O)c1ccc(S(=O)(=O)C(C)(C)C)s1	–	–	–	–	–	–
Oc1ccccc1C=NCc1ccccc1	·	·	?	–	·	·
Cc1cccc(CS(=O)(=O)CC2Nc3ccc(C(=O)NCc4ccccc4)cc3NC2=O)c1 (stereo not drawn)	·	–	·	·	·	·
